The values that follow come from PubChem BioAssay (NCI).

Compounds without any hit were thinned out: in the full panel of roughly 83,000, 20% have a hit.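 Plates (96-well) were seeded with cells, treated with compound at one concentration, and incubated for 48 hours before percent growth was determined.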 Values without a mark were called inactive. Active and inactive are the calls of the source.

In this assay the test system is SK-OV-3 ovarian. Briefly: NCI-60 one-dose screen, 48 h (100 = growth as untreated, 0 = no growth, -100 = all killed). Particulars: 10 µM unless noted. As for the experimental part:
Growth inhibition of the SK-OV-3 human tumor cell line is measured as a screen for anti-cancer activity. Cells are grown in 96 well plates and exposed to the test compound for 48 hours. Compounds are tested at a single concentration, which is 10^-5 M for most compounds. The reported endpoint is percent growth (GI% or GIPRCNT), where numbers from 0 - 100% represent growth inhibition, and numbers from -100% - 0 represent cell death. For example, a value of 40 represents 60% growth inhibition. A value of 0 means no net growth occurred over the course of the experiment. A value of -40 indicates 40% of cells at the beginning of the experiment died by the end of the experiment. A value of -100 means all cells are dead at the end of the experiment.
NCI-60 Human Tumor Cell Lines Screen was performed using the standard one-dose NCI protocol, which is described in more detail at https://dtp.cancer.gov/discovery_development/nci-60/default.htm.
Compounds with GIPRCNT values below 10 were considered active. Activity score was based on GIPRCNT using the following formula: […]
Score is 0 for GIPRCNT values of 100 or above, 50 for GIPRCNT values of 0, and 100 for GIPRCNT values of -100.
On to `COc1ccc(C(=O)c2cc(OC)c(OC)c(OC)c2)cc1/C=C/C(=O)c1ccc2c(c1)OCO2`, for which the growth was 36.6%. As for `CCN(Cc1ccc(CN(CC)C(=O)C(Cl)(Cl)Cl)cc1)C(=O)C(Cl)(Cl)Cl`, the figure is 91.2%; as for `C[N+](C)(C)c1ccc(CC2c3ccccc3-c3ccccc32)cc1`, 75.3%; as for `Cc1cccc(-n2c(C)nc3ccc(NC(=O)NCCCl)cc3c2=O)c1`, 102%.

As for `CCN(CC)CCCNc1nc(C)cc(Nc2ccc3nc(C)cc(N)c3c2)n1`, the growth was 89.9%. As for `COc1cc(/C=C2\CCCC3=C2NC(C)=NC3c2cc(OC)c(OC)c(OC)c2)cc(OC)c1OC` (stereo not given), the figure is 43.9%; as for `C/C1=C\CCC2(C)OC2CC2CCC(C)(O)C(CC1)C2(C)C` (stereo not given), 112%; as for `C=C1C(=O)O[C@H]2[C@H]1CC/C(COC(=O)NCc1cc(OC)cc(OC)c1)=C\CC[C@@]1(C)O[C@@H]21`, 81.7%. As for `COc1ccc(NC(=S)/N=c2\oc3c(OC)cccc3cc2-c2cc3ccccc3[nH]2)cc1`, the figure is 69.4%; as for `c1cncc(CNc2ccccc2-c2nnc(Nc3ccc4c(c3)OCCO4)o2)c1`, -4.48% (active). As for `CCN(Cc1ccccc1)c1ccc(SC#N)cc1`, the figure is 107%. For `COc1ccc(NC(=O)CSc2nc3ccccc3c(=O)n2Cc2cc(OC)c(OC)c(OC)c2)cc1`, the growth was 97%. As for `OC1CC2c3ccccc3C1c1ccccc12` (stereo not given), the figure is 112%; as for `Nc1nc(Cl)c2c(ncn2Cc2ccc(CCl)cc2)n1`, 103%; as for `CC(Br)C(OC(=O)c1ccccc1Cl)c1cc2c(cc1Br)OCO2` (stereo not given), 124%.

For the compound `COc1cc(Br)c(OC)cc1Br`, the growth is 101%. As for `CC1(C)OC2COC3(C(=O)O)OC(C)(C)OC3C2O1` (stereo not given), the figure is 103%; as for `C=CCOc1cccc(/C=C/C(=O)c2sc(Nc3cccnc3)nc2C)c1`, 88.5%. Regarding `COc1ccc2c(c1)NC(=O)CN2c1nc(C)nc2ccccc12`, the growth is 31.3%. As for `O=C(c1ccccc1)C(Cl)C(Cl)c1ccccc1` (stereo not given), the figure is 138%; as for `CC(C)C[C@H](NC(=O)Cn1ccc(NCc2ccccc2)cc1=O)B(O)O`, 56.5%.

`Cc1ccc(Nc2ncnc3c2sc2ncccc23)cc1`: the growth is 101%. With `CCCCC[C@@H]1Cc2cc(O)c(C(=O)O)c3c2[C@H](C[C@@]2(CCCO2)O3)O1`, the growth was 113%. As for `O=S(=O)(c1ccccc1)n1ccc(-c2ccc3c(c2)CCO3)n1`, the figure is 104%; as for `COC1=CC(c2ccc[nH]2)=N/C1=C\c1[nH]c(C)c(CCCn2cc(CCCCCCCCC[C@@H]3Cc4cc(O)ccc4C4CC[C@]5(C)[C@@H](O)CC[C@H]5C43)nn2)c1C` (stereo not given in full), 84%; as for `COc1ccc(S(=O)(=O)N2CCN(c3cc4c(cc3F)c(=O)c(C(=O)O)cn4C3CC3)CC2)c(OC)c1`, 98.6%. The same measure for `CCN(CC)P(=O)(N(CC)CC)N(CCCSC/C=C(\C)CC/C=C(\C)CCC=C(C)C)CCCN1CCN(C)CC1`: 103%. As for `CC(=O)OC[Si](C)(C)c1ccccc1`, the figure is 103%; as for `Nc1cccc2c1CN(C1CCC(=O)NC1=O)C2=O` (stereo not given), 93.1%; as for `COc1cc(Cn2c(-c3nonc3N)nc3ccccc32)ccc1C`, 29.9%.

As for `COc1cc(/C=C2\C=C(c3ccc(F)cc3)N(Cc3ccccc3)C2=O)cc(OC)c1OC`, the growth was 99.3%. The same measure for `CCN(CC)CCCC(C)N=c1cc(Nc2cc(=NC(C)CCCN(CC)CC)c3cc(OC)ccc3o2)oc2ccc(OC)cc12` (stereo not given): 7.55% (active); for `COc1ccc(/C=C/C(=O)c2ccc(NC(=O)CN3CCN(c4cc5c(cc4F)c(=O)c(C(=O)O)cn5C4CC4)CC3)cc2)cc1`: 114%. As for `CCOC(=O)c1cc(/C(=N\O)c2cc(OC)c(OC)c(OC)c2)n2cc(C)cc(C)c12`, the figure is 37.8%. The same measure for `Nc1c(C(=O)Nc2cccc([N+](=O)[O-])c2)sc2nc3c(cc12)C(O)CCC3` (stereo not given): 46.3%; for `COc1ccc(-n2c(C)cc(-c3ccccc3)c2C)cc1`: 83.2%. Consider `COc1ccc(C(=O)N2CCN(C(=O)c3cc(OC)c(OC)c(OC)c3)CC2)cc1OCCCCOc1cc2c(cc1OC)C(=O)N1CCC[C@H]1C=N2`, for which the growth was 108%. The same measure for `COc1ccc(/C=C/C(=O)c2ccc(B(O)O)cc2)cc1O`: 82.7%; for `Nc1c(C(=O)Nc2ccccc2)sc2nc3c(cc12)CCC3`: 95.5%. For `CCc1c(C(=O)Nc2ccc3ccccc3c2)[nH]c(C)c1C(C)=O`, the growth was 99.7%.
